Where “and” joins values, the source holds several entries; their conditions need not be identical. Equal values may be shown once. Results filed as inconclusive are left out. Calls of active or inactive are those of the source. Unless noted, the call rests on the fitted dose curve; in most records, active means well fitted curve in the direction sought with a large enough effect; inconclusive means small, poorly fitted or top-dose-only effect, or another doubt; inactive means no such curve, though single readings can be large; an effect the other way counts as inactive or inconclusive.
Tests used:
[1] = target: Glucocorticoid receptor (Homo sapiens) (UniProt P04150); experiment: GR-GFP Redistribution (AID 450;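 active means compounds whose dose series gives a full or clear partial fitted curve of increased nuclear translocation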; further: potency means the concentration at half of the fitted maximal effect); conditions: U2OS GR-GFP nuclear translocation, laser cytometry, 2 h
Glucocorticoid receptor (Homo sapiens), sequence (P04150 whole entry, looked up, the tested form may be a part): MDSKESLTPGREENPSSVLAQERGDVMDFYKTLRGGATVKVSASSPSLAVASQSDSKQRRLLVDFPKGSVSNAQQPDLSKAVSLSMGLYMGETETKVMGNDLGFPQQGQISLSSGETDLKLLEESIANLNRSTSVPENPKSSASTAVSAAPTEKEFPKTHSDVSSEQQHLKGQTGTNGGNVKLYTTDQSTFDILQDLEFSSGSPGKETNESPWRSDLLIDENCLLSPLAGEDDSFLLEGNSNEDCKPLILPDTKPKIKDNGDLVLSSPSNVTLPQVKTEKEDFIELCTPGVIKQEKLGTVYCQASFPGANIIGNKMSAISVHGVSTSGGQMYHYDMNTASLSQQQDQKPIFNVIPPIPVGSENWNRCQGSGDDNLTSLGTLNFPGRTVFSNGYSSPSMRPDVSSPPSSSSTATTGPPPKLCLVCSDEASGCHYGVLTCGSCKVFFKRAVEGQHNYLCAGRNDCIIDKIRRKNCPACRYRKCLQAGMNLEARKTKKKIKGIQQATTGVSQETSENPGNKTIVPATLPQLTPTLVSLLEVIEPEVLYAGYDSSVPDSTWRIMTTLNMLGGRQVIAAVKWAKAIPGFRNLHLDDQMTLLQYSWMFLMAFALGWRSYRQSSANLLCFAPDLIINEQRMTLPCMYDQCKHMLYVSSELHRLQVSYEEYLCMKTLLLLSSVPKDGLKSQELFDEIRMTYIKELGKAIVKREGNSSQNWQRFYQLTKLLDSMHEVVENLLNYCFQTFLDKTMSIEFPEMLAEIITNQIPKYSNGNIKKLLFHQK

[2] = target: Glucocorticoid receptor (Homo sapiens) (UniProt P04150); experiment: GR-EFC Redistribution (AID 451; calls by dose curve; further: potency means the concentration at half of the fitted maximal effect); conditions: CHO-K1 GR-EFC translocation, beta-gal luminescence, 2 h
How it was run: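 Translocation of GR-ED fusion to nuclear EA restores b-gal, read by luminescence after 1 h room-temperature detection. Engineered CHO-K1 biosensor cells, 1,000/well, exposed 2 h at 37 C to titrations up to 46 uM final.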

[3] = target: Mitogen-activated protein kinase 10 (Mus musculus) (UniProt Q61831); experiment: JNK3 AlphaScreen Assay (AID 530; active means well fitted curve in either direction with a large enough effect, not every such curve was filed as active;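 further: kinase came from lysate of stimulated human HepG2 cells; signal reports phosphorylation of biotinylated GST-cJun 1-79 at Ser73 with 10 µM ATP; on the % scale 0 is the no-effect control and ±100 the full control effect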); conditions: JNK3 lysate, c-Jun phosphorylation; series mostly up to 25.6 µM
How it was run: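 Kinase buffer: 20 mM Tris-HCl pH 7.6, 10 mM MgCl2, 1 mM DTT, 0.1 mM Na3VO4, 0.01% Tween-20; ATP 10 uM. Substrate biotin-GST-cJun(1-79), enzyme from activated HepG2 lysates. Detection by Ser73 phospho-antibody AlphaScreen.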

[4] = target: 3',5'-cyclic-AMP phosphodiesterase 4B (Homo sapiens) (UniProt Q07343); experiment: qHTS Assay for Inhibitors of PDE-IV (AID 607; active means well fitted activation curve with a large enough effect in the main read-out, with a control signal flat, not every such curve was filed as active; further: % of control where 0% means no effect); conditions: HEK293 ACTOne CNG channel cells, membrane potential fluorescence; series mostly up to 22.9 µM
3',5'-cyclic-AMP phosphodiesterase 4B (Homo sapiens), sequence (Q07343 whole entry, looked up): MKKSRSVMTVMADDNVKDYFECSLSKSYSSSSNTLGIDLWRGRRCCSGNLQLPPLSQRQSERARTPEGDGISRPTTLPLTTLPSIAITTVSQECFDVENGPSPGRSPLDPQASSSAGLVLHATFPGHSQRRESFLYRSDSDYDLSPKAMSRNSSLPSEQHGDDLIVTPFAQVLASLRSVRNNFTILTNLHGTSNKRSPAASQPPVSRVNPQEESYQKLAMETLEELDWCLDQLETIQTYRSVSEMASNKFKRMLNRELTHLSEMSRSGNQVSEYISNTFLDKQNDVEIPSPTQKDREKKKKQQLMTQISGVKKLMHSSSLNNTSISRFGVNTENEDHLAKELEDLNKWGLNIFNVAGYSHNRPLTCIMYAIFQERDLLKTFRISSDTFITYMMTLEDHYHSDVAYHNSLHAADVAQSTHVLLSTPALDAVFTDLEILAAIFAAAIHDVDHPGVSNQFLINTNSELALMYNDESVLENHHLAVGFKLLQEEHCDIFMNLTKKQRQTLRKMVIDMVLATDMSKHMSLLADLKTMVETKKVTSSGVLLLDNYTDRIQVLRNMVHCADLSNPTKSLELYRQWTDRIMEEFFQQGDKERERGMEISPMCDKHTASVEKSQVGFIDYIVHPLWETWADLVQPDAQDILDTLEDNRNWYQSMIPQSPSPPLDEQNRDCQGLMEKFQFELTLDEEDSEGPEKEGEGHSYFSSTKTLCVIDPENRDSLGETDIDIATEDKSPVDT
How it was run: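 Live HEK293 cells with a modified cyclic nucleotide-gated (CNG) channel report intracellular cAMP via membrane-potential dye fluorescence (ex 535/em 590 nm). Endogenous PDE-IV was targeted. Compounds were tested at up to 22.9 uM final; RO 20-1724 100 uM served as control.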

[5] = Cell Viability - N2a (AID 540); conditions: N2a mouse neuroblastoma cell viability; activity change, negative = cytotoxicity: at 92.2 µM (top of the series); further: potency means the concentration at half of the fitted maximal effect; nearly all actives have a fitted effect of over 45% in size
How it was run: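 N2a mouse neuroblastoma, 1500 cells/well, 5 hr settle; compound 40 hr, 37 °C; CellTiter-Glo 20 min RT; luminescence; Hill-fit AC50.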

[6] = Cell Viability - NIH 3T3 (AID 541); conditions: NIH 3T3 cell viability, qHTS; activity change, negative = cytotoxicity: at 92.2 µM (top of the series); further: potency means the concentration at half of the fitted maximal effect; nearly all actives have a fitted effect of over 25% in size
How it was run: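 qHTS format; 40 hr compound exposure, 37 °C; CellTiter-Glo luminescence (cellular ATP) read-out after 20 min at RT. Decrease in ATP = cytotoxicity; AC50 from standard Hill fit.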

[7] = Cell Viability - HUV-EC-C (AID 542); conditions: HUV-EC-C endothelial cell viability, qHTS; series mostly up to 92.2 µM; further: potency means the concentration at half of the fitted maximal effect; nearly all actives have a fitted effect of over 35% in size
How it was run: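 Luminescent ATP read-out (CellTiter-Glo, 20 min room temperature) after 40 hr compound treatment of HUV-EC-C cells at 37 °C. Concentration-response data fitted with the standard Hill equation to give AC50; tamoxifen and doxorubicin served as positive controls.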

[8] = Cell Viability - H-4-II-E (AID 543); conditions: H-4-II-E rat hepatoma viability; series mostly up to 92.2 µM; further: potency means the concentration at half of the fitted maximal effect; nearly all actives have a fitted effect of over 35% in size
How it was run: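 qHTS, rat hepatoma H-4-II-E, 1500 cells/well; 40 hr compound exposure, 37 °C; CellTiter-Glo ATP luminescence after 20 min RT; AC50 by standard Hill fit.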

[9] = Cell Viability - Renal Proximal Tubule (AID 545); conditions: renal proximal tubule cells viability, primary cells of rat origin; activity change, negative = cytotoxicity: at 91.7 µM (top of the series); further: nearly all actives have a fitted effect of over 40% in size
How it was run: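 In this qHTS format, normal rat kidney-derived proximal tubule cells in complete culture medium receive compound titrations, then sit 40 hours at 37 °C before luciferase-based ATP quantitation; potency is reported as AC50 from concentration-response curves.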

[10] = Cell Viability - Mesenchymal (AID 546); conditions: mesenchymal cells viability, qHTS; activity change, negative = cytotoxicity: at 91.7 µM (top of the series);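 further: potency means the concentration at half of the fitted maximal effect; cells exposed to compound for 40 hours before reading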
How it was run: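 CellTiter-Glo luminescence (intracellular ATP, 20 min room temperature) after 40 hr compound exposure at 37 °C of 1000 glomerulus-derived human kidney mesenchymal cells/well; AC50 values obtained by fitting qHTS concentration-response data to the Hill equation.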

[11] = Cellular Toxicity (caspase-3) HepG2 (AID 654); conditions: HepG2 caspase-3 activation, luminescence; series mostly up to 92.2 µM;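 further: cells exposed to compound for 16 hours before reading; 0% = DMSO alone and 100% = caspase signal from 100 µM tamoxifen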
How it was run: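 Luminescent Caspase-Glo 3/7 readout after 16 hr compound exposure of human hepatocellular carcinoma HepG2 cells at 37 °C; qHTS concentration-response, normalized DMSO = 0%, 100 uM tamoxifen = 100%; AC50 by standard Hill equation.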

[12] = Cellular Toxicity (caspase-3) Jurkat (AID 655); conditions: Jurkat caspase-3 activation, luminescence; series mostly up to 92.2 µM;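 further: cells exposed to compound for 16 h at 37 °C before reading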
How it was run: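 qHTS in human Jurkat T-cell leukemia line: 16 hr compound treatment at 37 °C, caspase-3/7 activity measured by Caspase-Glo luminescence. AC50 derived from Hill equation.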

[13] = Cellular Toxicity (caspase-3) HUV-EC-C (AID 656); conditions: HUV-EC-C cells, caspase-3 activation (apoptosis), vehicle = 0, 100 µM tamoxifen = 100%; series mostly up to 92.2 µM
How it was run: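 Concentration-dependent caspase 3/7 induction was assessed in HUV-EC-C cells exposed for 16 hours. Data scaled between DMSO and tamoxifen (100 uM) controls.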

[14] = Cellular Toxicity (caspase-3) SHSY5Y (AID 657); conditions: SH-SY5Y caspase-3 activation; series mostly up to 91.7 µM;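 further: cells exposed to compound for 16 hours at 37 °C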
How it was run: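 Readout: caspase-cleaved peptide-aminoluciferin substrate driving luciferase light in SH-SY5Y neuroblastoma cells after 16 h treatment. Response normalized to DMSO and 10 uM staurosporine controls.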

[15] = Cellular Toxicity (caspase-3) BJ (AID 658); conditions: BJ fibroblasts, luminescence, normalized: DMSO 0%, staurosporine 100%; series mostly up to 91.7 µM;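 further: 0% = DMSO basal and 100% = 10 µM staurosporine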
How it was run: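 Caspase-Glo 3/7 luminescence, read 1 hr after reagent at room temperature, in normal BJ fibroblasts exposed 16 hours at 37 °C. AC50 values from Hill-equation concentration-response, scaled between DMSO basal and 10 uM staurosporine as 100%.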

[16] = Cellular Toxicity (caspase-3) MRC-5 (AID 659); conditions: MRC-5 cells, luminescence; Potency: caspase-3 activation; series mostly up to 91.7 µM;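 further: 0% = DMSO basal and 100% = 10 µM staurosporine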
How it was run: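 Luminescent Caspase-Glo 3/7 read-out (1 h, room temperature) after a 16 h, 37 °C compound exposure of MRC-5 lung fibroblasts at 1500 cells/well. Concentration-response AC50 from Hill equation; 0% DMSO, 100% 10 uM staurosporine.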

[17] = Cellular Toxicity (caspase-3) Mesangial (AID 660); conditions: mesangial cells, normalized: DMSO 0%, 100 µM tamoxifen 100%; series mostly up to 91.7 µM;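 further: combined caspase 3 and 7 activity read by Caspase-Glo luminescence; cells exposed to compound for 16 h before the caspase read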
How it was run: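 Luminescent Caspase-Glo 3/7 readout (aminoluciferin substrate cleavage, 20 min RT) after 16 h compound exposure at 37 °C of normal human mesangial cells. Signal increase normalized between DMSO basal and 100 uM tamoxifen; Hill-equation AC50.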

[18] = Cellular Toxicity (caspase-3) SK-N-SH (AID 661); conditions: SK-N-SH caspase-3 activation, qHTS; series mostly up to 91.7 µM;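 further: 0% = DMSO basal and 100% = 10 µM staurosporine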
How it was run: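 Luminescent Caspase-Glo 3/7 read-out after 16 hr compound exposure of SK-N-SH neuroblastoma cells at 37 °C. Signal increase normalized to DMSO (basal) and 10 uM staurosporine (100%); AC50 from Hill equation fits of qHTS concentration-response data.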

[19] = Cellular Toxicity (caspase-3) H-4-II-E (AID 663); conditions: H-4-II-E rat hepatoma; Potency: caspase-3 activation; series mostly up to 92.2 µM;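 further: cells exposed to compound for 16 hr before readout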
How it was run: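 Caspase 3/7 activation measured by luminescent aminoluciferin substrate cleavage after 16 hr compound treatment of H-4-II-E cells in complete medium. Increase normalized between DMSO (basal) and 100 uM tamoxifen (100%); Hill-equation AC50 from concentration-response.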

CCCCOc1ccc(C(=O)CCN2CCCCC2)cc1
inactive: Potency [1] > 20.6 µM | Potency [2] > 20.6 µM | outcome [3]

COc1ccc(CCN2CCC(Nc3nc4ccccc4n3Cc3ccc(F)cc3)CC2)cc1
inactive: Potency [1] > 20.6 µM | Potency [2] > 20.6 µM | outcome [3]

O=C(O)c1cc2cc(Cc3cccnc3)ccc2o1
inactive: Potency [1] > 46 µM | Potency [2] > 46 µM | outcome [3] | outcome [4]

NC(=NCCCCCCN=C(N)/N=C(\N)Nc1ccc(Cl)cc1)/N=C(\N)Nc1ccc(Cl)cc1
inactive: Potency [1] > 20.6 µM | Potency [2] > 20.6 µM | outcome [3] | outcome [4] | Potency [11] | Potency [12] | outcome [13] | Potency [14] | outcome [15] | Potency [16] | outcome [17] | Potency [18] | Potency [19]
active: Potency [5] 31.6 µM | Potency [6] 31.6 µM | Potency [7] 39.8 µM | Potency [8] 31.6 µM | activity change, negative = cytotoxicity [9] -102% | Potency [10] 31.6 µM

CC(=O)O[C@H]1C[C@@H]2CC[C@@H]3[C@H](CC[C@@]4(C)[C@H]3C[C@H]([N+]3(C)CCCCC3)[C@@H]4OC(C)=O)[C@@]2(C)C[C@@H]1[N+]1(C)CCCCC1
inactive: Potency [1] > 20.6 µM

Oc1c(I)cc(I)c2cccnc12
inactive: Potency [1] > 20.6 µM

CC(=O)OCC(=O)[C@@]12OC(C)(C)O[C@@H]1C[C@H]1[C@@H]3C[C@H](F)C4=CC(=O)C=C[C@]4(C)[C@@]3(F)[C@@H](O)C[C@@]12C
active: Potency [1] 0.00057 µM

C/C=C(/C(=C/C)c1ccc(O)cc1)c1ccc(O)cc1
inactive: Potency [1] > 20.6 µM

CCCCOc1cc(C(=O)NCCN(CC)CC)c2ccccc2n1
inactive: Potency [1] > 20.6 µM | Potency [2] > 20.6 µM | outcome [3]

CCOc1ccc(Cc2nccc3cc(OCC)c(OCC)cc23)cc1OCC
inactive: Potency [1] > 20.6 µM | Potency [2] > 20.6 µM | outcome [3]

NCCCC[C@H](N[C@@H](CCc1ccccc1)C(=O)O)C(=O)N1CCC[C@H]1C(=O)O
inactive: Potency [1] > 20.6 µM | Potency [2] > 20.6 µM | outcome [3]

CC(=O)OCC(=O)[C@@]1(OC(C)=O)[C@@H](C)C[C@H]2[C@@H]3C[C@H](F)C4=CC(=O)C=C[C@]4(C)[C@@]3(F)[C@@H](O)C[C@@]21C
active: Potency [1] 0.000878 µM

Oc1ccc(Cl)cc1Sc1cc(Cl)ccc1O
inactive: Potency [1] > 46 µM | Potency [2] > 9.22 µM | outcome [3] | outcome [4] | Potency [11] | outcome [13] | Potency [14] | outcome [15] | Potency [16] | outcome [17] | Potency [18] | Potency [19]
active: Potency [5] 31.6 µM | Potency [6] 31.6 µM | Potency [7] 31.6 µM | Potency [8] 39.8 µM

COc1cc(-c2ccc(=O)[nH]n2)ccc1OC(F)F
inactive: Potency [1] > 46 µM and > 20.6 µM | Potency [2] > 46 µM and > 20.6 µM | outcome [3]

CCCCCCC[N+](CC)(CC)CCCCc1ccc(Cl)cc1
inactive: Potency [1] > 20.6 µM | Potency [2] > 20.6 µM | outcome [3]

— PubChem BioAssay (NCATS)
